Our source for the growth values is PubChem BioAssay (NCI).

Common to all, as to assay: NCI-60 one-dose screen, 48 h (100 = growth as untreated, 0 = no growth, -100 = all killed)
What all share (settings): 10 µM unless noted

In test [1] the test system is NCI-H23 lung.
For test [2], the system named is NCI-H226 lung.
In test [3] the test system is NCI-H322M lung.
Test [4] relates to HOP-92 NSCLC.
Test [5] relates to NCI-H522 lung.
For test [6], the system named is A549/ATCC NSCLC.
Test [7] deals with 786-0 renal.
The subject of test [8] is DU-145 prostate.
Test [9] relates to K-562 leukemia.
Test [10] has as its system MALME-3M melanoma.
In test [11] the test system is MDA-MB-231 breast.
Test [12] relates to RXF 393 renal.
For test [13], the system named is SF-268 CNS.
Test [14] deals with SF-295 CNS.
In test [15] the test system is SF-539 CNS.
Test [16] deals with UACC-257 melanoma.
Test [17] has as its system M14 melanoma.
Test [18] relates to COLO 205 colon.
The subject of test [19] is NCI-H460 lung.

This is part of a sample that, as a whole, favours compounds with a hit. Of some 83,000 tested, about 20% had one in any assay.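 The test compound was applied at a single concentration to cells in 96-well plates for 48 hours, and percent growth was recorded.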 Values without a mark were called inactive. Active and inactive are the calls of the source. Rule for the calls: active = growth percent below 10; inactive = the rest.

As for `COc1cc(/C=C/C(=O)c2ccc(Nc3nc(Nc4ccc(F)cc4)nc(Nc4ccc(Cl)cc4)n3)cc2)cc(OC)c1OC`, the growth in test [1] is 26.3%; in test [2], 61.1%; in test [3], 99.6%; in test [4], 38%; in test [5] it was 62.2%; in [6], 53.1%. Further, the growth in [7] was 66.4%; in [8], 68.5%; in test [9], 35.8%; in [10], 56.2%; in test [11] it was 62.6%; in [12], -31.1% (active). Besides, the growth in [13] is 74.8%; in test [14], 369%; in test [15] it was 67.7%; in test [16] it was 102%; in test [17], 65.6%.

As for `CC(=O)OC[C@H]1OC(Sc2sc(C(=O)c3ccc(Br)cc3)c(N)c2-c2nc3ccccc3s2)[C@H](OC(C)=O)[C@@H](OC(C)=O)[C@@H]1OC(C)=O` (some centres not stated), the growth was 23.8% in test [1]; 28.1% in test [2]; 83.5% in test [3]; 81.7% in test [4]; 63.8% in test [5]; 71.5% in test [6]. For the same molecule, the growth was 62.7% in [7]; 85% in test [18]; 35.8% in [8]; 66.4% in [9]; 20% in test [10]; 10.4% in test [11]. In addition, the growth in test [12] was 70.8%; in test [13] it was 60.9%; in [14] it was 69.6%; in test [15] it was 15.7%; in test [16], 80.1%; in test [17], 61.6%.

In the case of `Cc1ccc(C(=O)C2=C(O)C(=O)N(Cc3cccnc3)C2c2ccccc2F)o1` (configuration not stated), the growth in [1] is 97.9%; in test [2], 96.5%; in [3], 108%; in test [19], 107%; in [4] it was 83.9%; in test [5], 106%. Moreover, the growth in [6] is 87.3%; in test [7], 86.2%; in test [8], 105%; in test [9], 76.7%; in test [10], 101%; in test [11] it was 106%. For the same molecule, the growth in [12] was 95.8%; in test [13] it was 98.1%; in test [14], 93.1%; in test [15] it was 95.1%; in test [16] it was 95.7%; in test [17] it was 101%.

As for `O=C1/C(=C/c2ccc(Br)cc2)C=C(c2ccccc2)N1CCc1ccccc1`, the growth in test [1] is 40%; in [2] it was -1.06% (active); in test [3], 54.3%; in [19] it was 25.6%; in test [4], -13.9% (active); in test [5] it was 31.2%. Further, the growth in [6] is 8.19% (active); in test [7] it was -8.73% (active); in [18], 30.4%; in test [8], 54.1%; in [9] it was 75.5%; in [10], 50.5%. Also, the growth in [11] is 24.8%; in test [12] it was 31.5%; in test [13] it was 33.7%; in [14], -25.6% (active); in [15], 36%; in test [16], 43.7%. Also, the growth in test [17] was 49.9%.

On to `O=C1CCc2c(sc3[nH]c(=S)n(-c4ccc(OC(F)(F)F)cc4)c(=O)c23)C1`, for which the growth in [1] was 14.1%; in test [2] it was 72.4%; in test [3], 90.5%; in test [19], 2.8% (active); in test [4], -10.3% (active); in [5], 7.42% (active). The growth was 77.1% in test [6]; 99.8% in test [7]; 99.2% in test [18]; 81.2% in test [8]; 18% in [9]; 68% in [10]. The growth in test [11] is 61.4%; in test [12] it was 37.3%; in [13] it was 25.6%; in test [14], 17.2%; in test [15], 19%; in test [16], 85.9%. The growth in test [17] is 59.6%.

Regarding `C#Cc1cccc(NC(=O)c2ccc(NC(=O)CCl)cc2)c1`, the growth in test [1] is -55.2% [8.25 µM] (active); in [2], 8.52% [8.25 µM] (active); in test [3] it was 86.6% [8.25 µM]; in [19] it was -24.6% [8.25 µM] (active); in [4] it was -57.6% [8.25 µM] (active); in test [5], -51.6% [8.25 µM] (active). For the same molecule, the growth in [6] was 59.1% [8.25 µM]; in [7], -50.8% [8.25 µM] (active); in test [8], 42.4% [8.25 µM]; in test [9], 7.87% [8.25 µM] (active); in test [10], -83.5% [8.25 µM] (active); in test [11], -22.8% [8.25 µM] (active). For the same molecule, the growth in [12] is 47.9% [8.25 µM]; in [13] it was -8.76% [8.25 µM] (active); in test [14] it was 75.4% [8.25 µM]; in [15] it was -94.7% [8.25 µM] (active); in test [16], 43.3% [8.25 µM]; in [17] it was -60.6% [8.25 µM] (active).

For `O=Cc1ccc(O)c2ncccc12`, the growth in test [1] is 29.2%; in test [2], 116%; in test [3] it was 97.1%; in test [19] it was 30.1%; in [4], 43.5%; in test [5] it was 51.8%. Further, the growth in test [6] is 100%; in test [7], 89.3%; in [18] it was 17.8%; in test [8], 41.9%; in test [9] it was -23.6% (active); in test [10], 19%. In addition, the growth in test [11] was 54.2%; in test [12], 76.6%; in [13] it was 19.1%; in test [14], 29.2%; in [15], 25.1%; in test [16], 27.9%. Moreover, the growth in test [17] is 21.4%.

With `O=c1cc(-c2ccc(Cl)cc2)[nH]c2ccccc12`, the growth in [1] was 83.2%; in test [2], 87%; in [3] it was 92.3%; in test [19] it was 90.8%; in test [4] it was 73.3%; in test [5], 80.9%. Moreover, the growth in [6] is 91.2%; in test [7], 82.4%; in [18], 99.7%; in test [8], 97.4%; in test [9], 33%; in [10], 84.7%. Besides, the growth is 81.6% in test [11]; 76.4% in [12]; 86.1% in test [13]; 84.1% in [14]; 94.5% in test [15]; 73.3% in test [16]. For the same molecule, in [17], the growth was 71.8%.
